ST2 IL33 inh – inhibitors of human ST2 (IL1RL1) binding to IL-33, primary screen, biochemical, AlphaLISA; AID 1259354, 2018; Interleukin-1 receptor-like 1 (Homo sapiens), Q01638; AlphaLISA ST2-Fc/biotin-IL-33 interaction, 1 h; 78,000 compounds, 2.3% hits; inhibition, % for hits at 17 µM; in the data active means inhibition above about 30%
Target sequence (Q01638 whole entry, looked up): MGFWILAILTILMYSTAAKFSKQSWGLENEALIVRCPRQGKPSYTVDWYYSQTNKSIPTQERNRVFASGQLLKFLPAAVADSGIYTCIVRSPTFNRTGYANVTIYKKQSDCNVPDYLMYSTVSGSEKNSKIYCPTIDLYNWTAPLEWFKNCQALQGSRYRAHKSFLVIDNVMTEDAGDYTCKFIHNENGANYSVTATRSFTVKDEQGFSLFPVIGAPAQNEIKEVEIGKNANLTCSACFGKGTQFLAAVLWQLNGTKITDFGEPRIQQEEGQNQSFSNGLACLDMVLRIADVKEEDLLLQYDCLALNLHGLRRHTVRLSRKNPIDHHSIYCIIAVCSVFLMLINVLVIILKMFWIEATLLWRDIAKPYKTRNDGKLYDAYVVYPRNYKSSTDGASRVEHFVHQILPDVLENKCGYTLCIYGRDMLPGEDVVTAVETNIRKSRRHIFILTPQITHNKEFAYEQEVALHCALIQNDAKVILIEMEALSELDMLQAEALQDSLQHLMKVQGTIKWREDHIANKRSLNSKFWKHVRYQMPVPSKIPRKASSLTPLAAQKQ
Hits are given with their value. This is one part of a sample in which hits are shown more often than they occur.

How did O=c1[nH]c(Nc2nc3ccccc3o2)nc2ccccc12 do in these assays?
ST2 IL33 inh: inactive

What do the screens show for `Cc1ccccc1OCc1nc(C#N)c(N2CCCCC2)o1`?
ST2 IL33 inh: 68.0%

Results for Cc1ccc(C(=O)Nc2ccc(N3CCCC3)cc2)cc1Cl ?
ST2 IL33 inh: 53%

What do the screens show for `O=S(=O)(c1ccccc1)c1nc(-c2ccc(F)cc2)oc1N1CCCCC1`?
ST2 IL33 inh: inactive

How did Clc1cccc(CN2CCCCCC2)c1 do in these assays?
ST2 IL33 inh: inactive

How did Nc1cc2c3c(cccc3n1)C(=O)c1ccccc1-2 do in these assays?
ST2 IL33 inh: 34%

What do the screens show for `O=C(Nc1ccc(Oc2ccccc2)cc1)O[C@@H]1CO[C@H]2[C@@H]1OC[C@@H]2Nc1nccc(-c2cccs2)n1`?
ST2 IL33 inh: 34.0%

Results for COc1cc(/C=C2\Oc3cc(O)cc(O)c3C2=O)cc(OC)c1O ?
ST2 IL33 inh: inactive

How did Cc1cc(C=Nc2ccc(-c3nc4ccccc4o3)c(O)c2)c(O)c([N+](=O)[O-])c1 do in these assays?
ST2 IL33 inh: 30%

How did CCOc1ccc(N2CC(NC(=O)Cc3cccs3)CC2=O)cc1 (stereo not given) do in these assays?
ST2 IL33 inh: inactive

Results for O=C(NCc1ccc(Cl)c(Cl)c1)c1ccncc1 ?
ST2 IL33 inh: inactive

How did Cc1ccc2c(c1)N(C(C)C(=O)NCc1ccco1)C(=O)CO2 (stereo not given) do in these assays?
ST2 IL33 inh: inactive

What do the screens show for `O=C(NCc1cnn2ccccc12)c1cccc(Cn2cccn2)c1`?
ST2 IL33 inh: inactive

What do the screens show for `O=S(=O)(c1ccccc1)N1N=C(c2ccccc2)CC1c1ccc(Cl)cc1` (stereo not given)?
ST2 IL33 inh: inactive

What do the screens show for `O=C(NCc1cccs1)c1ccc(Cl)cc1[N+](=O)[O-]`?
ST2 IL33 inh: inactive

Results for O=C1CO[C@H]2CN(Cc3ccccc3)C[C@H]2N1Cc1ccccc1 ?
ST2 IL33 inh: inactive

How did O=c1oc2ccccc2cc1-c1nc(-c2cccs2)cs1 do in these assays?
ST2 IL33 inh: 51.0%

Results for O=[N+]([O-])c1ccccc1Oc1ccccc1 ?
ST2 IL33 inh: 30%

Results for CC1=C(C(=O)Nc2ccc(C)cn2)C(c2cccnc2)C2=C(CC(C)(C)CC2=O)N1 (stereo not given) ?
ST2 IL33 inh: inactive

Results for COc1ccc(Br)cc1/C=C1N=C(/C=C/c2ccccc2OC)OC\1=O ?
ST2 IL33 inh: inactive

What do the screens show for `O=c1c2sccc2n(Cc2ccccc2)c(=O)n1-c1cc(F)ccc1F`?
ST2 IL33 inh: inactive

Results for Cc1cc(=O)oc2c(CN(CC(C)C)CC(C)C)c(O)ccc12 ?
ST2 IL33 inh: inactive

How did CSCC[C@@H](CO)NC(=O)c1cccc2ccnn12 do in these assays?
ST2 IL33 inh: inactive

How did COc1cccc(/C=C2/C=C(c3cc(OC)ccc3OC)OC2=O)c1 do in these assays?
ST2 IL33 inh: 42%

How did O=C(c1sc2cc([N+](=O)[O-])ccc2c1Cl)N1CCOCC1 do in these assays?
ST2 IL33 inh: inactive

What do the screens show for `CCc1nc2oc(C(=O)c3ccc(Cl)cc3)c(N)c2c2c1COC(C)(C)C2`?
ST2 IL33 inh: inactive

What do the screens show for `O=[N+]([O-])c1cccc2ccc(Nc3ccccn3)nc12`?
ST2 IL33 inh: 31.0%

Results for Cc1cccc2oc(-c3cccc(N=Cc4cc([N+](=O)[O-])cc([N+](=O)[O-])c4O)c3)nc12 ?
ST2 IL33 inh: inactive

Results for Cc1ccc(C(NC(=O)CN2C(=O)c3ccccc3C2=O)c2ccccc2)cc1 (stereo not given) ?
ST2 IL33 inh: inactive

What do the screens show for `COCC(=O)N[C@H]1CC[C@]2(C)CC[C@@H]([C@H](C)C(=O)NCc3ccccn3)[C@H](O)[C@H]2[C@@H]1C`?
ST2 IL33 inh: inactive

How did COc1ccc(C(=O)Nc2ccc3nn(-c4ccc(F)cc4)nc3c2)cc1OC do in these assays?
ST2 IL33 inh: inactive

How did Cc1nnsc1CN(C)CC(=O)NC1CCCCCCC1 do in these assays?
ST2 IL33 inh: inactive

How did O=[N+]([O-])c1ccc(N2CCN(c3nc(N4CCN(CCO)CC4)nc4ccccc34)CC2)cc1 do in these assays?
ST2 IL33 inh: 31.0%

Results for C=CCOc1ccc(C=Nc2ccc(Cl)cc2)cc1 ?
ST2 IL33 inh: inactive

How did CCOc1ccc(S(=O)(=O)NCC(=O)O)cc1 do in these assays?
ST2 IL33 inh: inactive

What do the screens show for `COc1ccc(-c2nc3s/c(=C\c4ccc(N(C)C)cc4)c(=O)n3n2)cc1`?
ST2 IL33 inh: inactive

How did O=C(CCc1ccccc1)Nc1c[nH]c(=O)[nH]c1=O do in these assays?
ST2 IL33 inh: inactive

What do the screens show for `O=C(Nc1nc(-c2ccccc2)cs1)c1ccccc1`?
ST2 IL33 inh: inactive

How did COc1cc([N+](=O)[O-])ccc1NC(=O)c1cc(I)ccc1Cl do in these assays?
ST2 IL33 inh: inactive

What do the screens show for `Cc1nc2c(sc3cc([N+](=O)[O-])cc(SCc4ccccc4)c32)c(=O)n1C`?
ST2 IL33 inh: inactive

Results for Cc1ccc(S(=O)(=O)N2CCN(C(=O)c3ccccc3)C2)cc1[N+](=O)[O-] ?
ST2 IL33 inh: inactive

What do the screens show for `COc1ccc(Br)cc1CNC(=O)C1CCN(S(=O)(=O)N2CCCCC2)CC1`?
ST2 IL33 inh: inactive

How did O=C1C(=O)N(Cc2ccccc2)c2ccc(Br)cc21 do in these assays?
ST2 IL33 inh: 30%

How did O=C(O)c1ccc(CN2C[C@H](O)C[C@H]2c2nc(-c3cccc([N+](=O)[O-])c3)no2)cc1 do in these assays?
ST2 IL33 inh: inactive

Results for Cc1onc(-c2ccccc2)c1C(=O)N(C)C ?
ST2 IL33 inh: inactive

How did CC1CC(C)CN(C(=O)c2ccc(CS(=O)(=O)c3ccc(Br)cc3)o2)C1 (stereo not given) do in these assays?
ST2 IL33 inh: inactive

What do the screens show for `Cc1ccccc1OCCn1cc(C=C2C(=O)N(C)C(=O)N(C)C2=O)c2ccccc21`?
ST2 IL33 inh: inactive

What do the screens show for `CC(C)(C)C(=O)Nc1nc(-c2ccc(Br)cc2)cs1`?
ST2 IL33 inh: inactive

Results for COc1ccc(CCNC(=O)N2C(=O)CCC2=O)cc1OC ?
ST2 IL33 inh: inactive

How did COc1ccc(C2C3=C(CC(C)(C)CC3=O)Nc3nc(SCc4ccccc4)nn32)cc1 (stereo not given) do in these assays?
ST2 IL33 inh: inactive

Results for Cc1ccc(S(=O)(=O)c2nc(-c3ccc(F)cc3)oc2SCC(N)=O)cc1 ?
ST2 IL33 inh: inactive

Results for COc1ccc(NC(=O)NC2CCCN(C3CCCCCC3)C2)cc1OC (stereo not given) ?
ST2 IL33 inh: inactive

Results for COc1ccc(/C=C2\N=C(c3cccc([N+](=O)[O-])c3)OC2=O)cc1 ?
ST2 IL33 inh: inactive

What do the screens show for `COc1ccc(CCNC(=O)c2sc3nc(-c4ccc(OC)cc4)ccc3c2N)cc1`?
ST2 IL33 inh: inactive

Results for Nc1nc2ccccc2nc1N ?
ST2 IL33 inh: inactive

How did O=C(Cc1ccccc1)Nc1ccc(S(=O)(=O)N2CCCC2)cc1 do in these assays?
ST2 IL33 inh: inactive

Results for O=C(Nc1ccc(I)cc1)c1ccc(Cl)cc1Cl ?
ST2 IL33 inh: inactive

Results for C[C@@H](NC(=O)N1CCC(n2cc(CO)nn2)CC1)c1ccc(F)cc1 ?
ST2 IL33 inh: inactive

Results for CC1=CC(C)(C)Nc2ccc(OC(=O)c3ccc4c(c3)OCO4)cc21 ?
ST2 IL33 inh: 30%

Results for COc1ccc(C2CC(c3cccs3)=NN2C(C)=O)cc1 (stereo not given) ?
ST2 IL33 inh: inactive
